From PubChem
D2 ag-1 = human D2 receptor agonism in beta-arrestin assay | activation, % (test concentration not listed) | 360,000 tested, 0.084% active | DiscoveRx PathHunter D2 beta-arrestin, luminescence, 90 min; 100% = 57 uM dopamine signal | P14416; in the data active means activation above about 40%; inconclusive means between about 15% and that limit
Target sequence (P14416 whole entry, looked up): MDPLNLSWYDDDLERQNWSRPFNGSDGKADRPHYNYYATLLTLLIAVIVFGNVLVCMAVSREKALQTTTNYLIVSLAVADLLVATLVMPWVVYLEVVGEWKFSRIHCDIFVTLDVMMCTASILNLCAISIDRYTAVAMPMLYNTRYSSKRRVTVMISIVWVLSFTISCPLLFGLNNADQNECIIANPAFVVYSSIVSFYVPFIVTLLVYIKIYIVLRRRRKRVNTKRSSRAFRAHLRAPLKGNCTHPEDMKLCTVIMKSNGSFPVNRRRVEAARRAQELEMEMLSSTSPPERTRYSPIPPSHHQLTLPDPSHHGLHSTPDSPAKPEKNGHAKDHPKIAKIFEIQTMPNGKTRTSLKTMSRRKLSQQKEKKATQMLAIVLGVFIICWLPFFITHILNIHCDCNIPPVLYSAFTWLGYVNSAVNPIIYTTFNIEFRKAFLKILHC
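DiscoveRx PathHunter D2 beta-arrestin cells (2,100/well) attached overnight, then compound-stimulated 90 min at 37 C in HBSS/10 mM HEPES/0.1% Tween-20 buffer; beta-galactosidase complementation read by luminescence after 1 h at ambient temperature. Dopamine 57 uM final (EC100) as control.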
D2 ag-2 = agonists of human D2 dopamine receptor | activation, % at 2 µM | P14416 | 340,000 tested, 0.53% active | HEK293 T-REx D2 cells, calcium flux agonist mode | AID 485358;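 active means activation over 3 SD above normal in the single-dose calcium agonist read, cut at about 30% in these data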; further: 0% is about no effect
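Calcium-flux readout, 1 cycle/sec over 180 s following compound pin transfer, in inducible HEK293 Trex D2 cells (force-coupled); dopamine controls included. Positive calcium responses during this window marked compounds as potential agonists.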
D2 PAM-1 = D2 dopamine receptor (human) potentiation; potentiation, % at 10 µM; HEK293 T-REx D2, calcium flux, EC20 dopamine potentiation; P14416; 340,000 tested, 0.34% active;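 active means potentiation over 3 SD above the plate norm, cut at about 30% in these data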; further: 0% is about no effect
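Calcium flux readout, no-wash dye, 1 read/s. Inducible HEK293 Trex D2 line, overnight 30 C. Compound alone 180 s (agonist flags), then EC20 dopamine, another 180 s to score potentiation.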
D2 PAM-2 = potentiates the human D2 dopamine receptor allosterically; 360,000 tested, 0.23% active; P14416; potentiation, % (test concentration not listed); DiscoveRx D2 beta-arrestin cells, luminescence, 90 min; 100% = 57 uM dopamine signal; in the data active means potentiation above about 50%; inconclusive means mostly about 30% to 49%
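PathHunter D2 cells, attached overnight at 37 deg C, received compound in DMSO plus dopamine at EC20 (50 nM final) for 90 min at 37 deg C. Beta-arrestin recruitment was read as luminescence after 1 h with detection reagent at ambient temperature.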
D2 antag = antagonizes the human D2 dopamine receptor. P14416. HEK293 TREx D2 cells, calcium flux, dopamine EC80. inhibition, % at 10 µM. 340,000 tested, 2% active. AID 485344; in the data active means inhibition above about 30%; inactive means below that, where a call was filed; further: 0% is about no effect
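Cells plated overnight at 30 C with tetracycline; no-wash calcium dye, 30–90 min RT; 10 s baseline; compound pinned; 180 s read; EC80 dopamine added; another 180 s read.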
* = called active by the depositor; ? = inconclusive; / = no result given; ! = not confirmed by another sample. Only some compounds are listed: those with a hit (about 2.4% of all), similar ones and a draw of the others.

SMILES | D2 ag-1 | D2 ag-2 | D2 PAM-1 | D2 PAM-2 | D2 antag
COc1ccc(C(=O)c2ncc(C(F)(F)F)cc2Cl)cc1 | 2 | 0 | 7 | -7 | -10
CC(=O)Nc1c(C)nn(-c2ccccc2)c1N1CCC(C(=O)Nc2ccccc2C(F)(F)F)CC1 | / | 1 | 9 | / | /
COc1ccc2c(c1)C=C(CN1CCC(CO)(CCc3ccccc3)CC1)CO2 | -1 | 1 | -24 | -18 | 31*
CS(=O)(=O)Nn1cnc2ccccc2c1=O | 2 | 0 | 35* | -3 | 4
O=C(O)c1cc(N/N=C/c2cccs2)ccc1Cl | / | 0 | -1 | / | 6
CCC/C=N/Nc1nnc(Cc2ccc(OC)c(OC)c2)c(=O)[nH]1 | 4 | 0 | 10 | -3 | -7
Cc1c(C(=O)NCc2cccs2)sc(=O)n1Cc1ccc(S(C)(=O)=O)cc1 | -3 | / | / | -5 | /
CCCNC(=O)Cn1cc(S(=O)(=O)N2CCCC2)c(S(=O)(=O)N2CCCC2)c1 | -6 | 0 | -3 | -11 | 37*
COc1ccc(-c2[nH]ncc2CN2CCCC(C(=O)c3ccc(OC)cc3OC)C2)cc1 (stereo unspecified) | -4 | 0 | -15 | -15 | 1
CCOc1ccc2[nH]c(=O)c(CN(CCO)C(c3nnnn3C3CCCCC3)C(C)C)cc2c1 (stereo unspecified) | 2 | 0 | -5 | 9 | 35*
CCOC(=O)c1c(S(=O)(=O)N2CCN(c3cc(Cl)ccc3C)CC2)c(C)n(C)c1C | / | 1 | -11 | / | /
CSCCC(NC(=O)c1ccco1)C(=O)OC(C)C(=O)NC(=O)NC1CCCCC1 (stereo unspecified) | -3 | 7 | / | -3 | 49*
O=C1C2CCCCN2C(=O)N1CCCCN1CCN(c2cccc(Cl)c2)CC1 (stereo unspecified) | 4 | 3 | -17 | -11 | 92*
COc1ccc(C(=O)O/N=C(\N)Cc2ccc(Cl)c(Cl)c2)cc1OC | ? | 0 | -5 | 118* | -13
CC(=O)c1c(C)[nH]c(C(=O)OCC(=O)Nc2ccccc2Cl)c1C | 5 | 1 | 5 | -2 | 20
COc1c(C)cc(Br)cc1C(=O)O | -1 | 1 | -9 | -5 | 40*
O=S1(=O)CC(O)C(NCCO)C1 (stereo unspecified) | 1 | 1 | -2 | -2 | -48
N/C(=N\c1nc2c(c(=O)[nH]1)CCCC2)Nc1ccccc1 | 0 | 0 | 8 | 11 | -4
COc1cccc(NC(=O)NCc2ccc3c(c2)CCN3C(=O)c2ccccc2)c1 | / | 1 | 4 | / | /
O=C(CCN1CCOCC1)NNC(=O)c1ccc([N+](=O)[O-])cc1[N+](=O)[O-] | 6 | / | / | 59* | /
Cc1ccc(NC(=O)C2CCCN2S(=O)(=O)c2ccc3c(c2)C(C)(C)C(=O)N3C)cc1 (stereo unspecified) | / | 0 | 1 | / | /
O=C(COC(=O)/C=C/c1ccc(OC(F)F)cc1)NC(=O)NC1CCCCC1 | -1 | / | / | -3 | /
c1ccc2c(Nc3ccc4c(c3)OCCO4)c3c(nc2c1)CCCC3 | 0 | -1 | -14 | -17 | 9
O=C(CSc1nc2ccsc2c(=O)n1-c1ccc(Br)cc1)NCc1ccc(Cl)cc1 | / | 1 | / | / | /
Cc1cccc(COc2ccc(/C=C3/C(=O)N(C)C(=S)N3C)cc2)c1 | 1 | -1 | -2 | -1 | 31*
Cc1cccc(Nc2nc(N)nc(CN3CCN(c4ccccc4F)CC3)n2)c1 | 5 | / | / | 3 | /
COc1ccc(NC(=O)C2CSC3c4ccccc4C(=O)N23)cc1 (stereo unspecified) | -1 | -2 | -3 | -9 | 32*
COCCNC(=S)N(CCc1c(C)[nH]c2ccc(Cl)cc12)Cc1cccs1 | 1 | 1 | 2 | -1 | 5
CC1CC(C)CN(CCCNC(=O)c2ccc3c(c2)NC(=O)C(N2CCCCC2)S3)C1 (stereo unspecified) | -4 | 1 | -29 | -31 | 88*
CCN1CCN(CCCN(Cc2ccco2)C(=S)Nc2ccc(C)c(Cl)c2)CC1 | 2 | 2 | -6 | -19 | -15
